The campaign covered roughly 5,500 compounds. About 2,000 (36%) were called active. Roughly 18% stayed inconclusive and do not appear here. Rule as the data show it: active = normalized growth mostly below about 0.91 (no sharp cut-off); inconclusive = no clear call, values can overlap the other calls; inactive = mostly above about 0.92. This is one part of the list.
Assay: chemical genetic growth profiling, strain panel (AID 1159580);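 also: tested at 20 µM; growth read once vehicle control cultures reached saturation at 30 °C; 1 = growth at the plate median or of vehicle wells; lower values mean less growth of the strain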
Conditions: S. cerevisiae deletion strains, growth OD
[1] = locus YDL101C, strain DUN1, hits give low values
[2] = locus YHR030C, strain SLT2, hits give low values
[3] = locus YGR078C, strain PAC10, hits give low values
[4] = locus YJR075W, strain HOC1, hits give low values
[5] = locus YMR263W, strain SAP30, hits give low values
[6] = locus YMR307W, strain GAS1, hits give low values
[7] = locus YNL322C, strain KRE1, hits give low values
[8] = locus YPL055C, strain LGE1, hits give low values
[9] = locus YPL241C, strain CIN2, hits give low values

Measured: normalized growth

Cc1oc(C(C)(C)C)cc1-c1cc(N)n(-c2ccc(I)cc2)n1
inactive: locus YAR019C, strain CDC15, hits give low values 1 | locus YBL105C, strain PKC1, hits give low values 1.01 | locus YBR135W, strain CKS1, hits give low values 1.02 | locus YBR136W, strain MEC1, hits give low values 0.992 | locus YBR160W, strain CDC28, hits give low values 1.01 | locus YDL017W, strain CDC7, hits give low values 1.01 | locus YDL028C, strain MPS1, hits give low values 0.976 | [1] 0.987 | locus YDL108W, strain KIN28, hits give low values 1.02 | locus YDL132W, strain cdc53, hits give low values 1.01 | locus YDL214C, strain PRR2, hits give low values 1.15 | locus YDR052C, strain DBF4, hits give low values 1 | locus YDR054C, strain cdc34, hits give low values 1.01 | locus YDR226W, strain ADK1, hits give low values 0.987 | locus YDR477W, strain SNF1, hits give low values 0.956 | locus YER123W, strain YCK3, hits give low values 0.946 | locus YER133W, strain GLC7, hits give low values 0.992 | locus YFL009W, strain cdc4, hits give low values 0.992 | locus YFL029C, strain CAK1, hits give low values 0.995 | locus YFR003C, strain YPI1, hits give low values 1 | locus YFR019W, strain FAB1, hits give low values 0.967 | locus YFR028C, strain CDC14, hits give low values 1 | locus YGR040W, strain KSS1, hits give low values 0.985 | locus YGR052W, strain FMP48, hits give low values 0.985 | locus YGR092W, strain DBF2, hits give low values 0.882 | locus YHR079C, strain IRE1, hits give low values 0.894 | locus YHR082C, strain KSP1, hits give low values 0.957 | locus YHR205W, strain SCH9, hits give low values 0.885 | locus YIL147C, strain SLN1, hits give low values 0.997 | locus YJL095W, strain BCK1, hits give low values 0.851 | locus YJL128C, strain PBS2, hits give low values 0.961 | locus YJL157C, strain FAR1, hits give low values 0.979 | locus YJR016C, strain ILV3, hits give low values 1.01 | locus YJR066W, strain TOR1 (second series), hits give low values 0.936 | locus YJR066W, strain TOR1, hits give low values 0.903 | locus YKL048C, strain ELM1, hits give low values 0.98 | locus YKL101W, strain HSL1, hits give low values 0.948 | locus YKL193C, strain SDS22, hits give low values 1.02 | locus YKL203C, strain TOR2, hits give low values 1.05 | locus YLR133W, strain CKI1, hits give low values 0.943 | locus YLR403W, strain SFP1, hits give low values 0.965 | locus YML070W, strain DAK1, hits give low values 0.971 | locus YMR001C, strain CDC5, hits give low values 1 | locus YMR205C, strain PFK2 (second series), hits give low values 0.94 | locus YNL006W, strain LST8, hits give low values 1.01 | locus YNL020C, strain ARK1, hits give low values 0.968 | locus YNL161W, strain CBK1, hits give low values 1.02 | locus YNL183C, strain NPR1, hits give low values 0.988 | locus YNL207W, strain RIO2, hits give low values 1.02 | locus YNL222W, strain SSU72, hits give low values 1.03 | locus YNL307C, strain MCK1 (second series), hits give low values 0.935 | locus YOL078W, strain AVO1, hits give low values 1.03 | locus YOL136C, strain PFK27, hits give low values 0.959 | locus YOR061W, strain CKA2, hits give low values 0.944 | locus YOR119C, strain RIO1, hits give low values 0.972 | locus YOR231W, strain MKK1, hits give low values 0.927 | locus YOR329C, strain SCD5, hits give low values 1.01 | locus YPL031C, strain PHO85, hits give low values 0.983 | locus YPL153C, strain RAD53, hits give low values 0.987 | locus YPL204W, strain HRR25, hits give low values 0.964 | locus YPL209C, strain IPL1, hits give low values 1.01 | locus YPL256C, strain CLN2, hits give low values 0.892 | locus YPR025C, strain CCL1, hits give low values 1.01 | locus YPR106W, strain ISR1, hits give low values 0.992 | locus YPR111W, strain DBF20, hits give low values 0.989 | strain NNK1, hits give low values 1 | strain TSCII, hits give low values 1.01
active: [2] 0.717 | locus YLR113W, strain HOG1, hits give low values 0.815 | locus YMR277W, strain FCP1, hits give low values 1.13 [resistant]

C[C@@H](N)Cc1cnc[nH]1
inactive: locus YAL040C, strain CLN3, hits give low values 0.96 | locus YCL061C, strain MRC1 (second series), hits give low values 1.01 | locus YDR363W, strain ESC2, hits give low values 1.02 | locus YER002W, strain NOP16, hits give low values 1.01 | [3] 1.02 | [4] 1.02 | [5] 1.01 | [6] 1.02 | locus YNL128W, strain TEP1, hits give low values 1.01 | locus YNL175C, strain NOP13, hits give low values 1.01 | locus YNL197C, strain WHI3, hits give low values 1.02 | locus YNL224C, strain SQS1, hits give low values 1.02 | [7] 1.02 | locus YOR083W, strain WHI5 (second series), hits give low values 1.04 | [8] 1.03 | [9] 1.01

O=C(Nc1ccc(Br)cc1Cl)C(Cl)(Cl)Cl
active: [2] 0.635 | [4] 0.888 | locus YLR039C, strain RIC1, hits give low values 0.609 | locus YLR262C, strain YPT6, hits give low values 0.635 | [6] 0.56 | locus YOL006C, strain TOP1, hits give low values 0.681 | locus YPR135W, strain CTF4, hits give low values 0.64
inactive: locus YAL013W, strain DEP1, hits give low values 0.975 | locus YBR229C, strain ROT2, hits give low values 0.964 | [1] 0.996 | locus YDR150W, strain NUM1, hits give low values 0.97 | locus YEL061C, strain CIN8, hits give low values 0.945 | [3] 0.943 | locus YHR087W, strain rtc3, hits give low values 0.935 | locus YJR043C, strain POL32, hits give low values 0.957 | locus YKL190W, strain CNB1, hits give low values 0.941 | locus YLR058C, strain SHM2 (second series), hits give low values 0.94 | locus YLR085C, strain ARP6, hits give low values 0.782 | locus YML094W, strain GIM5, hits give low values 1.04 | locus YMR219W, strain ESC1, hits give low values 0.955 | [5] 0.963 | locus YNL153C, strain GIM3, hits give low values 0.962 | locus YNL298W, strain CLA4 (second series), hits give low values 0.855 | [7] 0.95 | locus YNR030W, strain Alg12, hits give low values 0.935 | [8] 0.956 | [9] 1.02

Source: PubChem BioAssay AID1159580 (chemical genetic matrix, 2015)
